Test results as given in PubChem BioAssay (Tox21).
Values without a mark were called inactive. Inconclusive results are not listed. A call without a number means that no potency is given here. Calls of active or inactive are those of the source. Calls follow the shape of the full dose curve.

Tests used:
[1] = target: Acetylcholinesterase (Homo sapiens) (UniProt P22303); assay: Acetylcholinesterase (AChE) small molecule antagonists: colormetric cell-based qHTS assay (AID 1347395); also: nearly all actives have a fitted effect of over 30% in size; also: potency is read from the fitted curve at half-maximal effect
Sequence of Acetylcholinesterase (Homo sapiens) (P22303 whole entry, looked up): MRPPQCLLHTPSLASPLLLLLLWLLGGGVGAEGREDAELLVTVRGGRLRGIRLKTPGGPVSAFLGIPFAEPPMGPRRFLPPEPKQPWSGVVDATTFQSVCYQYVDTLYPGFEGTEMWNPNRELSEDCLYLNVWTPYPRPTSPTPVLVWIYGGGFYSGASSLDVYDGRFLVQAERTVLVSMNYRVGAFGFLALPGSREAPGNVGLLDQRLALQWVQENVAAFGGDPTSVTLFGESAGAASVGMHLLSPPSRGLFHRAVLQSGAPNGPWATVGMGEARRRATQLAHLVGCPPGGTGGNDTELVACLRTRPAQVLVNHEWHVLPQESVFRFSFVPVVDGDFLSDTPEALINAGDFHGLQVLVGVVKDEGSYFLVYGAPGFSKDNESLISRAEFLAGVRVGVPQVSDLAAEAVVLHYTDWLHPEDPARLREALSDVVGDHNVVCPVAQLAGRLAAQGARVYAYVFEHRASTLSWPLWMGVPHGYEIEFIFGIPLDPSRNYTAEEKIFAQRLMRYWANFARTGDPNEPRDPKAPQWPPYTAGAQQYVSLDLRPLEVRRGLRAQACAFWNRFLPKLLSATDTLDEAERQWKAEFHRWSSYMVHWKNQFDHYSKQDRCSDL
How it was run: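 In this cell-based qHTS, attached SH-SY5Y cells were treated with test chemicals for 30 min, after which acetylthiocholine hydrolysis was followed by DTNB colour development over 90 min at 37 C.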

[2] = target: Acetylcholinesterase (Homo sapiens) (UniProt P22303); assay: Acetylcholinesterase (AChE) small molecule antagonists: fluorescence cell-based qHTS assay (AID 1347398); conditions: Potency: AChE activity; outcome: AChE activity; also: nearly all actives have a fitted effect of over 50% in size; also: potency is read from the fitted curve at half-maximal effect
How it was run: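 Human SH-SY5Y cells were plated overnight at 37 C, exposed to compound for 30 min at 37 C, 5% CO2, then given acetylthiocholine plus Thiolite Green for 40 min at room temperature; thiocholine fluorescence (Ex/Em 490/520 nm) reports endogenous AChE activity.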

[3] = target: Acetylcholinesterase (Homo sapiens) (UniProt P22303); assay: Acetylcholinesterase (AChE) small molecule antagonists: enzyme-based qHTS assay with human liver microsomes (AID 1347399); conditions: Potency: qHTS inhibition; outcome: qHTS inhibition; also: nearly all actives have a fitted effect of over 60% in size
How it was run: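 Recombinant human AChE (50 mU/mL in the enzyme mix) and human liver microsomes (0.25 mg/mL final) were preincubated with compound and NADPH (0.25 mg/mL final) for 30 min at 37 C. Acetylthiocholine/DTNB was then added; thiocholine was read colorimetrically after 10 min at room temperature.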

[4] = target: Acetylcholinesterase (Homo sapiens) (UniProt P22303); assay: Acetylcholinesterase (AChE) small molecule antagonists: enzyme-based qHTS assay (AID 1347397); conditions: Potency: AChE enzyme activity inhibition; outcome: AChE enzyme activity inhibition; also: nearly all actives have a fitted effect of over 55% in size
How it was run: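 Recombinant human AChE, dispensed at 50 mU/mL, was preincubated with Tox21 10K compounds or DMSO vehicle for 30 min at room temperature. DTNB plus acetylthiocholine was then added, and thiocholine was measured colorimetrically after a further 10 min.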

SMILES | Potency [1] | Potency [2] | Potency [3] | Potency [4]
CCN(CC)c1ccc(N)cc1 | 32.6 µM (active) | 32.6 µM (active) | inactive | 
COc1cc(N)c(Cl)cc1C(=O)NC1CCN(Cc2ccccc2)CC1 | 17.4 µM (active) |  | inactive | 
CCc1cc(SCc2sc(-c3ccc(C(F)(F)F)cc3)nc2CN2CCN(c3ccc(OC)cc3)CC2)ccc1OCC(=O)O | inactive | inactive | inactive | 
CCN(Cc1cccc(S(=O)(=O)O)c1)c1ccc(C(=C2C=CC(=[N+](CC)Cc3cccc(S(=O)(=O)[O-])c3)C=C2)c2ccccc2)cc1 | inactive |  | inactive | 
CCCCOC(=O)CCCCC(=O)OCCCC | inactive | inactive | inactive | 
COc1cc(C(=O)NC2CCCNC2)cc(OC)c1OC (stereo not drawn) | inactive |  | inactive | 
Cc1ccsc1/C=C/C1=NCCCN1C | 17.4 µM (active) |  | inactive | 
CC(=O)[C@H]1CC[C@H]2[C@@H]3C=CC4=CC(=O)CC[C@@]4(C)[C@@H]3CC[C@]12C | inactive |  | inactive | 
COC(=O)CS | inactive | inactive | inactive | 
CNc1ccc(O)cc1 | 22.4 µM (active) | 31.7 µM (active) | inactive | 
C[N+]1(C)CCCC(OC(=O)C(O)(c2ccccc2)c2ccccc2)C1 (stereo not drawn) | inactive | inactive | inactive | 
CCOC(=O)c1ccc(NC(=O)CN2CCCCC2)cc1 | 30.9 µM (active) |  | inactive | 
OCCN1CCN(CCCN2c3ccccc3Sc3ccc(C(F)(F)F)cc32)CC1 | inactive |  | inactive | 
COC(=O)c1cc(S(N)(=O)=O)ccc1OC | inactive | inactive | inactive | 
OCCNCc1ccccc1 | inactive | inactive | inactive | 
C=CCc1cc(S(=O)(=O)c2ccc(O)c(CC=C)c2)ccc1O | inactive |  | inactive | 
CCCC(=O)OC[C@@H](OC(=O)CCC)[C@@H](OC(=O)CCC)[C@H](Cn1c2nc(=O)[nH]c(=O)c-2nc2cc(C)c(C)cc21)OC(=O)CCC | inactive |  | inactive | 
O=C(O)Cc1ccc(OCCNC[C@H](O)c2ccccc2)cc1 | inactive | inactive | inactive | 
CCOc1nc2cccc(C(=O)OC(C)OC(=O)OC3CCCCC3)c2n1Cc1ccc(-c2ccccc2-c2nn[nH]n2)cc1 (stereo not drawn) | inactive | inactive | inactive | 
CCCCCCCCCCCCOC(=O)c1ccc(O)cc1 | inactive | inactive | inactive | 
Cn1c(=O)c2c(ncn2CC(=O)O)n(C)c1=O | inactive |  | inactive | 
C=CC[N+]1([C@H]2C[C@H]3[C@@H]4CC[C@H]5C[C@H](OC(C)=O)[C@@H](N6CCCCC6)C[C@]5(C)[C@H]4CC[C@]3(C)[C@H]2OC(=O)CC)CCCCC1 | 27.5 µM (active) | 13.8 µM (active) | inactive | 

SMILES | Potency [1] | Potency [2] | Potency [3] | Potency [4]
O[C@@H](CNC[C@H](O)[C@H]1CCc2cc(F)ccc2O1)[C@@H]1CCc2cc(F)ccc2O1 | inactive |  | inactive | 
Cc1ccc2c(c1)OCC(=O)CO2 | 35.6 µM (active) |  | inactive | 
Nc1ccc(N=Nc2ccccc2)c(N)c1 | inactive |  | inactive | 
CC(=O)/C=C/C=C1/C2CCC(C2)C1(C)C (stereo not drawn) | 27.5 µM (active) |  | inactive | 
CN1CCCN=C1/C=C/c1cccs1 | 15.5 µM (active) |  | inactive | 
O=C(CS(=O)Cc1ccco1)NC/C=C\COc1cc(CN2CCCCC2)ccn1 (stereo not drawn) | 38.9 µM (active) |  | inactive | 
Clc1ccc(C(Cn2ccnc2)OCc2ccsc2Cl)c(Cl)c1 (stereo not drawn) | inactive |  | inactive | 
Cc1c(C)n(Cc2ccccc2)c2ccc(C(=O)OCCN(C)C)cc12 | inactive | 13.8 µM (active) | inactive | 
Clc1ccc(C(Cn2ccnc2)OCc2c(Cl)cccc2Cl)c(Cl)c1 (stereo not drawn) | inactive |  | inactive | 
Cc1nc2n(c(=O)c1CCN1CCC(C(=O)c3ccc(F)cc3)CC1)CCS2 | 13.8 µM (active) | 9.77 µM (active) | inactive | 
O=C(Nc1ccc2c(O)c(N=Nc3ccc(N=Nc4ccc(S(=O)(=O)O)cc4)cc3)c(S(=O)(=O)O)cc2c1)c1ccccc1 | inactive |  | inactive | 
CCCN(CCc1cccs1)[C@H]1CCc2c(O)cccc2C1 | 13.8 µM (active) | 11 µM (active) | inactive | 
CCCCCCCCCC[N+](C)(CCCCCCCCCC)CCC[Si](OC)(OC)OC | inactive |  | inactive | 
CC[N+](CC)(CC)CCOC(=O)C(C1CCCC1)C1CCCC1 | inactive | inactive | inactive | 
O=C(Nc1ccc(Cl)c(Cl)c1)c1cc(Cl)cc(Cl)c1O | inactive | inactive | inactive | 
CCCCCCCCc1ccc(Nc2ccc(CCCCCCCC)cc2)cc1 | inactive | inactive | inactive | 
CCCCCCCCCCCCCCOS(=O)(=O)O | inactive | inactive | inactive | 
CC(Cc1ccc(O)c(O)c1)C(C)Cc1ccc(O)c(O)c1 (stereo not drawn) | inactive |  | inactive | 
C1COC1 | inactive | inactive | inactive | 
CCCCCC(=O)CC |  | inactive | inactive | inactive
O=C(O)c1cccnc1Nc1cccc(C(F)(F)F)c1 |  | inactive | inactive | inactive
